# Results reported in the supplement of paper PMC6555819.
# Tests used:
# Test in all cases: PBM binding z-score (relative to random genomic background probes); higher = stronger binding; sequences stand for … in GC…GCGATTGACAGCGTAGAATGAAGG
# [1] = tested on: PPARg:RXRa DBDmut IVT, anti-RXR (DBD mutation: RXRa K156A/R161A, NR concentration 270 nM, RXRa partner concentration 90 nM)
# Procedure, shortened: (§1)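 Regression normalization was applied to scanned fluorescence from custom Agilent 4×180K protein-binding microarrays. Before scanning, arrays were incubated 1 h with ligand-free nuclear receptor dimers, and binding was detected with antibodies against each partner (one per run). Binding z-scores use the random background probes as reference.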
# [2] = tested on: PPARg:RXRa IVT, anti-PPARg (NR concentration 270 nM, RXRa partner concentration 90 nM)
# Procedure, shortened: as §1
# [3] = tested on: PPARg DBDmut:RXRa IVT, anti-PPARg (DBD mutation: PPARg1 K132A/R137A, NR concentration 270 nM, RXRa partner concentration 90 nM)
# Procedure, shortened: as §1
# [4] = tested on: PPARg DBDmut IVT, anti-PPARg (DBD mutation: PPARg1 K132A/R137A, NR concentration 270 nM)
# Procedure, shortened: as §1
# [5] = tested on: PPARg homodimer (NR concentration 180 nM)
# Procedure, shortened: as §1
# [6] = tested on: PXR:RXRa (NR concentration 270 nM, RXRa partner concentration 90 nM)
# Procedure, shortened: as §1
# [7] = tested on: PXR homodimer (NR concentration 270 nM)
# Procedure, shortened: as §1
# [8] = tested on: RARa:RXR (NR concentration 270 nM, RXRa partner concentration 90 nM)
# Procedure, shortened: as §1
# [9] = tested on: RARa homodimer (NR concentration 270 nM)
# Procedure, shortened: as §1
# [10] = tested on: RARb:RXRa (NR concentration 270 nM, RXRa partner concentration 90 nM)
# Procedure, shortened: as §1
Sequence,PBM binding z-score [1],PBM binding z-score [2],PBM binding z-score [3],PBM binding z-score [4],PBM binding z-score [5],PBM binding z-score [6],PBM binding z-score [7],PBM binding z-score [8],PBM binding z-score [9],PBM binding z-score [10]
CCTATTAGTTGATCATAAGGGCAACCGAAGCTCG,0.357,0.623,0.203,0.605,1.64,0.491,0.836,0.442,1.25,1.23
CGTCCAAGGTCAGAGGGGTCAGTGAATGCCGAGT,2.84,3.28,-0.262,0.193,5.46,6.03,9.87,6.26,2.33,5.24
CGAACGAGGGCATGAGTTGTTAGCAAATGCCGAT,3.23,2.05,-0.603,-0.6,-0.0331,0.251,-0.0972,0.245,-0.393,1.98
CGTCCAAGGTCAATGCTAGGTCAGAGAAAGCATT,3.57,3.92,0.456,-0.0823,4.96,4.85,1.92,5.99,1.27,5.25
AGAACGAGCGCAATGAGTTGATAGCACGGGTGGC,-0.343,-0.563,0.051,-0.552,0.0308,-0.486,-0.247,-0.449,-0.49,-0.312
AGTCAAAGTTCCGGACGAGGTAACGTAAAGCACG,-0.341,0.284,0.0206,-0.236,-0.335,-0.34,-0.452,0.0687,-0.122,0.265
CTCGAAAGGTCGGTTGAGGTGAGTAGACGGATAA,-0.178,0.996,-0.252,-0.747,0.919,3.03,0.241,2.71,-0.0972,3.11
ATTCAAAGTTCACTAGGTAACGTAAGATTCAGCT,2.64,4.4,1.68,2.19,2.66,3.71,3.03,2.9,2.06,4.61
CGAACTAGGTCATTGACAGGACAGTTAATAGTAA,8.43,8.43,3.82,2.93,2,1.68,0.386,2.32,0.822,3.6
CGTCCAAGGTCACTGCTAGGTCAGTGAAAGCATT,3.59,4.59,-0.128,0.266,3.91,4.72,1.09,5.65,0.316,5.42
TAGCCTAGGTCAGTTCGGGCCAGTATACGCTATA,0.449,1.21,-0.878,-1.14,-0.282,1.53,-0.352,0.927,-0.951,2.92
CGCCAAAGTTCAAGGTAACGTAACAGAAAGCAGC,0.89,1.7,0.701,0.562,1.95,4.18,2.34,3.4,1.12,5.28
CGAACTAGGTCATCCAGGACAGTGTATACATTGA,8.32,8.01,2.41,1.17,1.54,2.03,1.29,2.33,0.356,4.02
TCATATATGTAAAAGGTGAAAGTCGGTGTGGTAA,2.46,2.83,0.873,0.794,1.98,1.21,-0.143,1.85,1.14,1.9
AGAACGAGGGCAATGAGTTGACAGCACGGGTGGC,3.68,2.54,0.168,0.4,-0.106,1.19,2.68,0.713,-0.225,2.12
GGAACGAGGGCAAAGTTGTTAGCATCTGTCGACG,3.85,3.57,0.128,-0.75,0.469,0.802,0.198,0.675,0.0341,2.31
CGAACTAGGTCAGAACAGGACAGTCAAGGATGAT,7.24,7.46,1.4,0.732,0.7,1.08,0.108,1.05,0.263,3.08
GTACCAAGGTGAATAGGTCCTTGATGAGTAGGCG,1.68,1.9,-0.22,-0.0495,0.461,-0.118,-0.138,0.337,0.144,1.23
TATACAGGGTCAAAGGCCAGAGCACGAATGTCGA,2.75,4.99,1.39,1.27,1.83,4.17,0.0861,5.31,0.94,4.36
ATCTCTAGGTAAGACTAAGTTCAGTGAAGAACGC,1.81,1.37,0.418,0.902,1.48,1.83,1.82,1.14,0.975,1.19
GCTGCTAGGTCAGGTTGGTCAGATAACGGGTACG,2.83,2.3,-0.406,-0.502,0.742,0.425,-0.0616,0.792,0.212,3.22
ATATCAAGGTGATCGTGAGGTCGTTGATACTAAC,1.67,2.27,1.01,1.33,0.347,3.24,1.18,2.03,0.406,1.69
